# In all, about 33,000 sequences were measured (“E-score (-0.5 to 0.5)”: median about -0.0014, highest 2% from about 0.25 on). The sample as a whole holds a higher share of the highest values than the screen did.
# Target: T1, Cad1 (UniProt P24813)
# T1 sequence: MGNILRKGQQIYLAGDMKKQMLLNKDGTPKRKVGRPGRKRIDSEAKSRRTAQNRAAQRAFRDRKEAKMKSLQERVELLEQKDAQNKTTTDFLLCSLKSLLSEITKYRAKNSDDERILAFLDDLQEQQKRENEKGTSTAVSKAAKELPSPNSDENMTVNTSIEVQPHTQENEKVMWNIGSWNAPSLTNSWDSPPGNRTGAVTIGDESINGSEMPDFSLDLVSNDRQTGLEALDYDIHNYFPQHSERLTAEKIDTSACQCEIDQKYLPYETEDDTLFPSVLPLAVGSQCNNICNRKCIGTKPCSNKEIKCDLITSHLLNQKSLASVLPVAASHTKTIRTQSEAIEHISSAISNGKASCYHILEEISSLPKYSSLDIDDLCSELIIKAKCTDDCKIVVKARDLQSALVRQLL
# Experiment: PBM E-score (8-mer binding enrichment) (E-score (-0.5 to 0.5)); higher = stronger / more preferred TF binding
# Details: protein concentration: 100 nM; construct: GST-full length
# In short: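 Universal all-10-mer Agilent arrays, fresh or stripped once, were converted to double-stranded form by primer extension. GST-tagged yeast transcription factors from PURExpress in vitro transcription/translation, full-length or DNA-binding domain only, were applied at about 100-200 nM and detected with fluorescent anti-GST. After masliner normalisation, the Universal PBM Analysis Suite scored each ungapped eight-base word together with its reverse complement by E-score.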
row,Sequence,PBM E-score
1,GGGCAGTA,-0.0606
2,ATGTCAGA,-0.0566
3,ACACGCGG,0.0311
4,CACCGTGC,0.161
5,ACCAGAGG,-0.164
6,ATAGGTGA,-0.0537
7,AGTACCTG,-0.0799
8,GCAATACC,-0.0457
9,CGCGCGAA,0.175
10,GGCTTACA,0.229
11,CTTAGTCC,-0.0572
12,CCTGGTAG,-0.209
13,ATTTCTCG,0.332
14,AAATCGTG,0.263
15,AGCGCGTA,0.284
16,ATCAGCAC,0.0147
17,ACGGAGAC,0.128
18,AGTTCAGA,-0.104
19,ACCCGCAC,0.0284
20,AATCCGAA,-0.0355
21,AGCCCGAC,-0.149
22,CTCCGGAC,0.00021

row,Sequence,PBM E-score
1,TGTAGAAA,-0.18
2,AATATATG,0.236
3,GATTAACC,0.02
4,AGATGGAG,-0.0255
5,ATTGCGCG,0.307
6,ATAAGATA,0.264
7,ATGTCACG,0.0134
8,ACATAACC,-0.0477
9,TTACATAA,0.438
10,ATTAGAGC,0.041
11,CATAGCGA,0.051
12,GATCAAGC,-0.0801
13,AGCTCCAG,-0.181
14,AATTATCC,0.0534
15,GATTACAC,0.156
16,ATGTTTCC,-0.00726
17,ACTACTAC,0.0727
18,CTGATTTA,0.0612
19,ATATTATG,0.268
20,GTTCGTAA,0.119
21,ATGAACGA,0.111
22,AATGCATG,0.254

row,Sequence,PBM E-score
1,AATATTGC,0.294
2,CACTAATC,0.262
3,AAGAGCCA,0.0145
4,TAGTATCA,0.265
5,CATCGCGC,0.051
6,CTGCGCGC,0.302
7,AACCAATT,0.297
8,ATTTGTAC,0.119
9,CAAGCGCA,0.262
10,CCGAAACA,0.0714
11,GTTTACTA,0.195
12,ACGATCGG,0.0625
13,AGTGTGAC,-0.0643
14,ATTGCGCA,0.103
15,AATCGGAA,0.211
16,GAACATAC,0.0334
17,ATGCTTGC,-0.14
18,GTTATTTA,0.153
19,GGAACCGA,0.0676
20,GCACCAAA,-0.0001
21,GGCTGTAC,-0.0764
22,TACTAGAA,0.0443

row,Sequence,PBM E-score
1,ACGGGTCT,-0.252
2,CTTACAAG,0.0333
3,GGTCGCTA,-0.112
4,AATAAACT,0.12
5,AATTCGGC,-0.0493
6,ACGCATGA,0.0155
7,ATCCTAAA,-0.12
8,ATATTTGC,0.306
9,GAACTTAA,0.116
10,GCATATGA,0.118
11,GCACGAAA,0.197
12,CCCTTTAA,-0.135
13,TAGTAATA,0.371
14,AGTAAGGG,0.0236
15,ATATTGTA,0.0624
16,GATAATAA,0.0805
17,CTCGTAAC,0.112
18,CAGAGAGG,-0.329
19,CGAAAATA,0.163
20,AGTATATC,0.0175
21,GTTAACTA,0.274
22,CGCTGACC,0.117

# Source: the supplement of paper PMC3334620
